Results published in PubChem BioAssay.
Calls of active or inactive are those of the source.

Experiments:
Albumin (Bos taurus) = Albumin (Bos taurus) (UniProt P02769); test: compounds binding labelled BSA control protein – biochemical, small-molecule microarray, Alexa647 label, 635/667 nm fluorescence, artefact control for SMM control protein annotation, profiling panel (AID 1118); details: BSA-A647 binding, fluorescence 635 nm, higher = more signal;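 also: score merges 667 nm emission intensity and signal-to-noise per printed compound spot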
Chain of Albumin (Bos taurus) (P02769 whole entry, looked up): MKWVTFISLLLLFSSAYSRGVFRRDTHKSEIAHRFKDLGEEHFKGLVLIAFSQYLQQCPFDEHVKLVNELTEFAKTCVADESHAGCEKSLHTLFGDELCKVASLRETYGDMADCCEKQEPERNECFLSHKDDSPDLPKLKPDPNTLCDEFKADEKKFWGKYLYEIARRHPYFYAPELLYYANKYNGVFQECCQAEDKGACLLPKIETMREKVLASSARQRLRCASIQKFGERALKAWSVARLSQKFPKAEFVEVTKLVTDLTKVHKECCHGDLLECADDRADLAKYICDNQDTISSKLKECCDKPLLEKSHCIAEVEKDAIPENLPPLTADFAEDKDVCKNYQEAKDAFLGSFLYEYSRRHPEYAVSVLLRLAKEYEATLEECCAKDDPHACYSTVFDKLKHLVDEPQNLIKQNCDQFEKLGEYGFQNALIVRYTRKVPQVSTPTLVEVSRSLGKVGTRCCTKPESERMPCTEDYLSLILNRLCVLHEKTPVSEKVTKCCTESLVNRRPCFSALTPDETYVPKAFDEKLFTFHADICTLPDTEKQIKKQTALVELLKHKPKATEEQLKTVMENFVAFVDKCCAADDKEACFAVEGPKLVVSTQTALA

[1] = probe aXIP binding to arrayed compounds – biochemical, NeuroSMM set, 635/667 nm fluorescence, primary screen (AID 1119); details: small-molecule microarray; higher = more signal, called active from +8 up or from −8 down unless noted;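 also: probe is the protein aXip251-270 applied at 1 µg/mL to compound-printed slides; binding of probe to printed compounds measured as 667 nm fluorescence plus signal to noise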
[2] = probe aNOTCH3 binding on compound microarray – biochemical, small-molecule microarray, 635/667 nm fluorescence, primary screen (AID 1120); details: higher = more signal; small-molecule microarray, probe aNOTCH3, fluorescence unless noted;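 also: probe is a biotin-tagged antibody raised against NOTCH3 rather than NOTCH3 protein; score merges spot fluorescence near 667 nm with spot signal to noise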
[3] = probe aNOTCH2 binding on compound microarray – biochemical, small-molecule microarray, 635/667 nm fluorescence, primary screen (AID 1121); details: higher = more signal; small-molecule microarray, probe aNOTCH2, fluorescence unless noted;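 also: score merges feature fluorescence read at 667 nm with its signal to noise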
[4] = target: Carbonic anhydrase 2 (Homo sapiens) (UniProt P00918); test: compounds binding carbonic anhydrase 2 – biochemical, small-molecule microarray, Alexa647-labelled CAII, profiling panel (AID 1122); details: CAII-A647 binding fluorescence, higher = more signal
[5] = COS7 lysate on small-molecule microarray, probe aHis, 635 nm (AID 1123); details: higher = more signal; small-molecule microarray, COS7 cell lysate, probe aHis, fluorescence unless noted;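 also: z-score combines 667nm fluorescence intensity with signal-to-noise per printed compound spot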
[6] = probe aLAP1 signal on lysate-treated microarray – cell lysate, small-molecule microarray, COS7 lysate, primary screen (AID 1124); details: higher = more signal; small-molecule microarray, COS7 cell lysate, probe aLAP1, fluorescence unless noted;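 also: lysate comes from COS7 cells expressing LAP1 and is applied at 0.3 µg/mL; score merges spot fluorescence near 667 nm with signal-to-noise over triplicate slides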
Sam68 (KHDRBS1) = test: compounds binding KHDRBS1 protein – biochemical, small-molecule microarray, 635 nm fluorescence, primary screen (AID 1125); details: higher = more signal;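 also: score merges 667 nm channel intensity with signal to noise over triplicate slides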
[7] = system: Chordin-like protein 2 (CHRDL2); test: compounds binding chordin-like 2 – biochemical, small-molecule microarray, 635 nm fluorescence, primary screen (AID 1126); details: fluorescence 635 nm, higher = more signal;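 also: printed compound slides probed with Chrdl2 protein at 4 µg/mL for 1 h at 4 C; score merges 667 nm emission intensity with signal to noise over three replicate slides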
[8] = target: Concanavalin-A (Canavalia ensiformis) (UniProt P02866); test: compounds binding concanavalin A lectin – biochemical, small-molecule microarray, Alexa647 label, 635 nm, artefact control for SMM control protein annotation, primary screen (AID 1127); details: ConA-A647 binding fluorescence, higher = more signal;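 also: z combines 667 nm emission intensity with signal-to-noise across three replicate slides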
Chain of Concanavalin-A (Canavalia ensiformis) (P02866 whole entry, looked up): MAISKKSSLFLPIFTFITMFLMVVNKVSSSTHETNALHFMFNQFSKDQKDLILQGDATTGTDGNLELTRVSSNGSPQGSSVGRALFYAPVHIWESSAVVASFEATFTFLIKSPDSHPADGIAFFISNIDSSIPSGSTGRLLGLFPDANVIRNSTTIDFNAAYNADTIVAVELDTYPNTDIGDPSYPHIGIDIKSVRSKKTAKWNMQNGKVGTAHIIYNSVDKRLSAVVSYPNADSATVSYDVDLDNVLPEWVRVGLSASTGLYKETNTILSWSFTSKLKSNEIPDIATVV

[9] = compounds binding Alexa647 anti-His antibody – biochemical, small-molecule microarray, 635 nm fluorescence, artefact control for SMM control protein annotation, primary screen (AID 1128); details: higher = more signal;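 also: score merges feature fluorescence with signal-to-noise for each printed compound spot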
[10] = system: Human papillomavirus type 1a E7 protein (residues 1-88); test: HPV1a E7 small-molecule binders, primary screen, biochemical, small-molecule microarray, residues 1-88, 635 nm (AID 1129); details: small-molecule microarray binding, fluorescence 635 nm; higher = more signal
[11] = target: Focal adhesion kinase 1 (Homo sapiens) (UniProt Q05397); test: PTK2 protein binding on printed compound slides – biochemical, small-molecule microarray, 635/667 nm fluorescence, BSA, DTT, primary screen (AID 1130); details: 635 nm fluorescence, higher = more signal;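 also: composite of spot emission at 667 nm and signal to noise over triplicate slides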
Chain of Focal adhesion kinase 1 (Homo sapiens) (Q05397 whole entry, looked up): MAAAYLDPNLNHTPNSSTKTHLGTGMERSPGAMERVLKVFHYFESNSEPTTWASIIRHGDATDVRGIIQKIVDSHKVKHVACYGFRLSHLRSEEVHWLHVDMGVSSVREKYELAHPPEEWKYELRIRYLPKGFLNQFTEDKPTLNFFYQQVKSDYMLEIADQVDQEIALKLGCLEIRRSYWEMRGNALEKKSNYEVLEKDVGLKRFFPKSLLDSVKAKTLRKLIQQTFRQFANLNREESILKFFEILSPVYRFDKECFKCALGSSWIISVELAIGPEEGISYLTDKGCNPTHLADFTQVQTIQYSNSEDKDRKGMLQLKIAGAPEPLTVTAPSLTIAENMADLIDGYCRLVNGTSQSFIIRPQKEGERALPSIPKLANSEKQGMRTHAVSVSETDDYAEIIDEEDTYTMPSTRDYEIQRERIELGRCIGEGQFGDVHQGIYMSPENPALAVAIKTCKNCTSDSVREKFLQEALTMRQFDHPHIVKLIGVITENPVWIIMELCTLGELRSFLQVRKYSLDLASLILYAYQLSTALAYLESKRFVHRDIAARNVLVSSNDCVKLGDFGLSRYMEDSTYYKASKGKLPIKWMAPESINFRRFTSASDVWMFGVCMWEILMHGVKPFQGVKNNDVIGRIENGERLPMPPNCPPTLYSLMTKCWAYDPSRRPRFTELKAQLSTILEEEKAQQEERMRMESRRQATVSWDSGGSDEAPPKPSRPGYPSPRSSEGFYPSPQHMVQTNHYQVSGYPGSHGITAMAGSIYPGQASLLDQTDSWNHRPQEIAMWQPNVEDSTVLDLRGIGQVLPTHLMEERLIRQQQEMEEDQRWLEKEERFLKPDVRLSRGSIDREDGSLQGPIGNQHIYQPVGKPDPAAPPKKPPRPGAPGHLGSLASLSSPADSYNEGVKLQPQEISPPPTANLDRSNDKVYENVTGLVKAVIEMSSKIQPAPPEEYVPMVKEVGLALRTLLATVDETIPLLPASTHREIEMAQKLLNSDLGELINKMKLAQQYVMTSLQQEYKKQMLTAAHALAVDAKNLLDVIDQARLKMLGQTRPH

[12] = system: Fibrinogen (Alexa647-labelled); test: Alexa647-fibrinogen binding to printed small molecules – biochemical, small-molecule microarray, 635/667 nm fluorescence, artefact control for SMM control-protein annotation, profiling panel (AID 1131); details: fibrinogen-A647 binding fluorescence, higher = more signal;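 also: z-score merges 667 nm fluorescence with per-spot signal-to-noise over triplicate slides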
[13] = target: Follistatin (Homo sapiens) (UniProt P19883); test: FST protein binding to printed compounds – biochemical, small-molecule microarray, 635/667 nm fluorescence, primary screen (AID 1132); details: 635 nm fluorescence, higher = more signal
Chain of Follistatin (Homo sapiens) (P19883 whole entry, looked up): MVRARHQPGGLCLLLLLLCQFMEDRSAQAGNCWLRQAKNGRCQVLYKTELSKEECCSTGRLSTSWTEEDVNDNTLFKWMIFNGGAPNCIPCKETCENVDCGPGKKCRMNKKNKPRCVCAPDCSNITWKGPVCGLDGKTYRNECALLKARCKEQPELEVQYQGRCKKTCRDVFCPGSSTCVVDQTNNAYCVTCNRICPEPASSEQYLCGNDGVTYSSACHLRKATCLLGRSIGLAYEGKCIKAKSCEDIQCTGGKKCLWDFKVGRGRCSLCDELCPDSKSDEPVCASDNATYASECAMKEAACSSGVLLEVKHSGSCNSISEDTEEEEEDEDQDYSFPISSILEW

[14] = target: Fibroblast growth factor 2 (Homo sapiens) (UniProt P09038); test: basic fibroblast growth factor binding to printed compounds – biochemical, small-molecule microarray, 635/667 nm fluorescence, primary screen (AID 1133); details: FGF2, fluorescence 635/667, higher = more signal
Chain of Fibroblast growth factor 2 (Homo sapiens) (P09038 whole entry, looked up): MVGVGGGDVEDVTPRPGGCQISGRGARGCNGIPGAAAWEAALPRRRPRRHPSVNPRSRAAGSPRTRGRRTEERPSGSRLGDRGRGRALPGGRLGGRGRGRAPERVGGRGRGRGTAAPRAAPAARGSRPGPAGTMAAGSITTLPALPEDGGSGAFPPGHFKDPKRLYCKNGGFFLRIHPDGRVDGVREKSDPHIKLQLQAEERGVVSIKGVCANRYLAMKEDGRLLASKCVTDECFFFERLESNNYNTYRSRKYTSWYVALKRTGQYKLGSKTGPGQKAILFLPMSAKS

[15] = JC-1 mitochondrial potential readout, lung cancer cells – cell-based, A549, JC-1 fluorescence, basal, 24 h, 100 nL, profiling panel (AID 1138); details: higher = more signal;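 also: A549 lung adenocarcinoma cells under basal conditions with no added stimulus; test concentration not given here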
Lefty1 = Lefty1 protein binding to printed compounds – biochemical, small-molecule microarray, 635/667 nm fluorescence, primary screen (AID 1139); details: fluorescence 635/667, higher = more signal
[16] = system: wheat germ agglutinin (Triticum aestivum), Alexa647-labelled; test: Alexa647-WGA lectin binding to printed small molecules – biochemical, small-molecule microarray, 635/667 nm fluorescence, artefact control for SMM control-protein annotation, profiling panel (AID 1140); details: WGA-A647 binding, 635 nm fluorescence, higher = more signal;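 also: score merges 667 nm feature emission with signal to noise over triplicate slides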
[17] = target: Luciferin 4-monooxygenase (Photinus pyralis) (UniProt P08659); test: inhibition of purified Photinus pyralis luciferase – biochemical, luminescence, purified enzyme, 2006 set, primary screen (AID 1141); details: purified firefly luciferase, SteadyGlo luminescence, 30 min; higher = more signal, called active from +8 up or from −8 down unless noted;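 also: cell-free assay with purified firefly luciferase at 100 ng per well in PBS; test concentration not given here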
Chain of Luciferin 4-monooxygenase (Photinus pyralis) (P08659 whole entry, looked up): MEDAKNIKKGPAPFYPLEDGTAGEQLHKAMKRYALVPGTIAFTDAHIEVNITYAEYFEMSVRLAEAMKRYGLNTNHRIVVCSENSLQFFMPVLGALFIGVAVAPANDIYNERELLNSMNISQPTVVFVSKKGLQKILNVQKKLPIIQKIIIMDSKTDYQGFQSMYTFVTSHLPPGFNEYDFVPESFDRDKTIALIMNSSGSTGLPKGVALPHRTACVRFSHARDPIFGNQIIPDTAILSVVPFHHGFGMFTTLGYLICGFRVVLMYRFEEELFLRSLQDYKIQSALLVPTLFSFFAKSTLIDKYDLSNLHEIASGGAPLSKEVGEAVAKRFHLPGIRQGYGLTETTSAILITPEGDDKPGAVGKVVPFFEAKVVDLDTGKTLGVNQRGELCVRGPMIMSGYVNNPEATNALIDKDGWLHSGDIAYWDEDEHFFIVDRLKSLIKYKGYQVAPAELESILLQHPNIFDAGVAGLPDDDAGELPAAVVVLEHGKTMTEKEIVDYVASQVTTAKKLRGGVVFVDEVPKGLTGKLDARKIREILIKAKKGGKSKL

SMILES	composite z-score (Albumin (Bos taurus))	composite Z-score [1]	composite z-score [2]	composite z-score [3]	composite z-score [4]	composite z-score [5]	composite z-score [6]	composite z-score (Sam68 (KHDRBS1))	composite z-score [7]	composite z-score [8]	composite z-score [9]	composite z-score [10]	composite z-score [11]	composite z-score [12]	composite z-score [13]	composite z-score [14]	z-score [15]	composite z-score (Lefty1)	composite z-score [16]	z-score [17]
COC(=O)[C@@]1(Cc2ccc(F)cc2)[C@H]2c3cc(C(=O)N(C)C)[nH]c3C[C@H]2CN1C(=O)c1ccccc1	0.659	0.495 [setting not given] (inactive)	-0.0414 [setting not given]	-0.0763 [setting not given]	0.777	0.694 [setting not given]	0.18 [setting not given]	0.361	-0.268	0.419	1.8	0.733	0.745	0.817	-0.252	-0.0573	0.843	-0.855	0.186	-0.0137 [setting not given] (inactive)
COC(=O)[C@H]1[C@@H](O)[C@@]2(O)c3c(OC)cc(OC)cc3O[C@@]2(c2ccc(OC)cc2)[C@@H]1c1ccccc1	0.0007	-0.619 (inactive)	-0.101	-0.0439	-0.0268	0.309	0.413	0.34	0.671	0.37	0.287	0.741	0.153	0.323	0.53	0.4	0.862	0.614	0.0623	-1.13 (inactive)
CCCc1cc2c(n1CCO)C(C)C1CN(C(=O)c3ccccc3)C(C)(C(=O)OC)C21 (stereo not given)	0.979	0.43 (inactive)	1.25	0.424	0.843	3.26	1.09	0.563	-1.23	1.11	2.55	1.14	1.42	0.64	-0.315	-0.634	0.9	-0.875	1.25	1.54 (inactive)
CCc1cc2c(nc1CC)CCN(CCC(C)=NOC)C2	0.802	0.154 (inactive)	0.256	-0.0028	0.639	0.45	1.21	0.92	0.639	-0.426	3.12	0.422	-0.128	-0.15	1.24	0.294	0.268	0.861	-0.141	-0.773 (inactive)
CCCc1cc2c(n1Cc1cccc(Cl)c1)C(C)C1CN(C(=O)c3ccccc3)C(C)(C(=O)OC)C21 (stereo not given)	1.01	-0.244 (inactive)	0.0372	0.0293	0.797	2.68	0.719	0.958	-1.94	0.298	2.37	1.23	1.16	0.989	-0.264	-1.1	1.95	-0.763	1.44	0.566 (inactive)
COc1cc2c(cc1O)C=[N+](C)CC2	0.502	-0.296 (inactive)	-0.0377	-0.133	0.329	-0.4	-0.93	-1.67	0.185	-1.48	1.02	-0.662	-0.0048	-1.32	0.469	1.17	1.28	0.495	-0.252	-0.556 (inactive)
CN1CCC(c2ccc(CO)cc2)=CC1C1CC1 (stereo not given)	-1.02	-0.557 (inactive)	0.0357	-0.192	-0.0046	-0.106	-0.334	-0.172	0.0276	0.28	-0.192	-0.855	0.363	-0.0825	0.231	0.0573	0.319	0.85	-0.0579	-0.866 (inactive)
OCc1ccc(C2=CC(C3CC3)N(Cc3sc4ccccc4c3Cl)CC2)cc1 (stereo not given)	-0.0477	0.565 (inactive)	-0.0932	-0.133	0.306	0.88	0.434	1.07	0.529	0.948	2.28	1.17	0.257	0.483	1.06	0.867	0.941	0.853	0.42	-1.57 (inactive)
